From PubChem BioAssay (NCI)
This is part of a sample that, as a whole, favours compounds with a hit. Of some 83,000 tested, about 20% had one in any assay.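 Activity criterion: percent growth below 10, measured after cells in 96-well plates were exposed to a single compound concentration for 48 hours.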 Active and inactive are the calls of the source.

The molecules below were run on HOP-62 NSCLC (assay: NCI-60 one-dose screen, 48 h (100 = growth as untreated, 0 = no growth, -100 = all killed)). Details: 10 µM.

Row | Compound | growth
1 | CN(C)CCOc1nc2ccccc2c2c1-c1ccc(Cl)cc1C2=O | -20.4% (active)
2 | CCOC(=O)C(CSC(c1ccccc1)(c1ccccc1)c1ccccc1)NC(=O)C(CSC(c1ccccc1)(c1ccccc1)c1ccccc1)NC(c1ccccc1)(c1ccccc1)c1ccccc1 (stereo not drawn) | 101% (inactive)
3 | O=C1OCC2=C1C(c1cccc(Cl)c1)c1cc3c(cc1N2CCO)CCC3 (stereo not drawn) | 21% (inactive)
4 | O=C(Nc1ccc(Cl)cc1)N1NC(c2ccc(Cl)cc2)C=C1c1ccccc1 (stereo not drawn) | 93.4% (inactive)
5 | S=c1[nH]ccn1-c1c(Cl)cccc1Cl | 93.5% (inactive)
6 | Cc1ccc(NC(=O)CSc2nc3ccccc3c(=O)n2CCc2ccccc2)c(C(=O)O)c1 | 94.4% (inactive)
7 | O=S(=O)(NCCCNc1nccc(-c2c(-c3ccc(F)cc3)nc3sccn23)n1)c1ccc(F)cc1 | 74% (inactive)
8 | CCn1cc(C(=O)O)c(=O)c2cnc(N3CCCC3)nc21 | 108% (inactive)
9 | O=c1c2ccccc2nc(SCCN2CCCCC2)n1CCc1ccccc1 | 89% (inactive)
10 | COc1cc2cc3c(nc2cc1OC)CCN3Cc1ccc(NC(=O)c2ccc(Cl)c(C(F)(F)F)c2)cc1 | 105% (inactive)
11 | CN(C)C(=S)N/N=C\C=N/NC(=S)N(C)C | 92.9% (inactive)
12 | COc1cc(Cl)cc(-c2nn(-c3cccc(NC(=O)c4ccc(Cl)c(Cl)c4)c3)cc2-c2ccncc2)c1 | 105% (inactive)
13 | CCCCCCCCCCCCCCCC(=O)OC1[C@@H](OC(=O)CCCCCCCCCCCCCCC)[C@@H](C(=O)N[C@@H](CCCCN)C(=O)OC)O[C@H]1n1cnc2c(=O)[nH]c(NC(=O)C(C)C)nc21 (stereo partly drawn) | 104% (inactive)
